# Reference: PubChem BioAssay (EPA / NIEHS)
# Inconclusive results are not listed. Active and inactive are the calls of the source. Rule for the calls, unless noted: active = hit-call score of the fitted dose curve at least 0.9, where 1 is the maximum; inactive = score below 0.9.
# Columns and labels:
# [1] = molecular target: Transcription factor Sp1 (Homo sapiens) (UniProt P08047); test: ATG_Sp1_CIS: Attagene CIS-FACTORIAL HepG2 Assay for human Specificity Protein 1 (Sp1) (AID 2282961); details: HepG2 Sp1 cis-reporter transcription, actives raise or lower the signal
# Procedure, shortened: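 HepG2 cells transiently transfected with multiplexed cis-regulated reporter constructs, chemical exposure 24 h. Reporter mRNA quantified by RT-PCR with capillary electrophoresis; bidirectional fit relative to DMSO.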
# [2] = ATG_SREBP_CIS: Attagene CIS-FACTORIAL HepG2 Assay for human Sterol Regulatory Element Binding (SREBP) (AID 2282962); details: HepG2 Attagene cis-factorial SREBP reporter, mRNA; actives raise or lower the signal
# Procedure, shortened: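 HepG2 cells transiently transfected with multiplexed cis-element reporter units report endogenous transcription factor activity. After 24 h of chemical exposure, reporter mRNA was quantified by RT-PCR, 6-FAM labelling, HpaI digestion and capillary electrophoresis; bidirectional fits used DMSO as baseline.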
# [3] = molecular target: Signal transducer and activator of transcription 3 (Homo sapiens) (UniProt P40763); test: ATG_STAT3_CIS: Attagene CIS-FACTORIAL HepG2 Assay for human Signal Transducer and Activator of Transcription 3 (STAT3) (AID 2282963); details: HepG2, Attagene cis-factorial STAT3 reporter transcription; actives raise or lower the signal
# Procedure, shortened: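 HepG2 cells transiently transfected with cis-element-driven multiple reporter transcription units; after 24 h chemical exposure, reporter mRNA measured by RT-PCR, 6-FAM primer-extension labelling, HpaI digestion and capillary electrophoresis. Bidirectional fitting versus DMSO baseline.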
# [4] = ATG_TA_CIS: Attagene CIS-FACTORIAL HepG2 Assay for human TA Basal Promoter (AID 2282964); details: HepG2 Attagene CIS-factorial TA basal promoter reporter; actives raise or lower the signal
# Procedure, shortened: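 Multiplexed mRNA reporter assay, HepG2, 24 h. Reporter cDNA amplified, 6-FAM primer-extended, HpaI-cut, CE-sized; DMSO = negative control and baseline.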
# [5] = ATG_TCF_b_cat_CIS: Attagene CIS-FACTORIAL HepG2 Assay for human T-Cell-Factor with beta-catenin (TCF/b-cat) (AID 2282965); details: HepG2 TCF/beta-catenin cis-reporter transcription, actives raise or lower the signal
# Procedure, shortened: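 Using capillary electrophoresis as the read-out, labelled reporter cDNA fragments from transiently transfected HepG2 were sized and quantified. Exposure lasted 24 hours; activity in either direction was referenced to DMSO.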
# [6] = ATG_TAL_CIS: Attagene CIS-FACTORIAL HepG2 Assay for human TAL Basal Promoter (AID 2282966); details: HepG2 Attagene cis-factorial TAL promoter reporter; actives raise or lower the signal;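 note: background control endpoint measuring basal TAL promoter reporter mRNA not a specific factor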
# Procedure, shortened: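 HepG2 cells were transiently transfected with promoter-driven multiplexed reporter units and dosed for 24 h. Reporter mRNA was measured by RT-PCR with capillary electrophoresis fluorescence; bidirectional fits used DMSO as baseline, serving as a background control.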
# [7] = ATG_TGFb_CIS: Attagene CIS-FACTORIAL HepG2 Assay for human Transforming Growth Factor (TGF) (AID 2282967); details: HepG2 Attagene CIS TGFb reporter, mRNA transcription; actives raise or lower the signal
# Procedure, shortened: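 Transcript-level reporter readout: HepG2 transfectants, 24 h exposure, RNA to cDNA, reporter-specific PCR, fluorescent primer extension, capillary sizing against ROX standards. Gain- or loss-of-signal relative to DMSO.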
# [8] = ATG_VDRE_CIS: Attagene CIS-FACTORIAL HepG2 Assay for human Vitamin D Receptor Element (VDRE) (AID 2282968); details: HepG2 VDRE cis-reporter transcription, actives raise or lower the signal
# Procedure, shortened: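 HepG2 cells transiently transfected with cis-element reporter units, dosed 24 h; reporter mRNA measured by RT-PCR, 6-FAM labeling, HpaI digestion and capillary electrophoresis. Activity fitted bidirectionally against DMSO baseline.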
# [9] = molecular target: X-box-binding protein 1 (Homo sapiens) (UniProt P17861); test: ATG_Xbp1_CIS: Attagene CIS-FACTORIAL HepG2 Assay for human X-box Binding Protein 1 (XBP1) (AID 2282972); details: HepG2 XBP1 cis-element reporter, Attagene multiplex; actives raise or lower the signal
# Procedure, shortened: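 HepG2 cells transiently transfected with cis-regulated multiple reporter transcription units; endogenous transcription factor activity measured 24 hours after chemical dosing. Reporter mRNA quantified by RT-PCR, 6-FAM primer extension, HpaI digestion and capillary electrophoresis; bidirectional fitting versus DMSO.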
# [10] = ATG_GAL4_TRANS: Attagene TRANS-FACTORIAL HepG2 Assay for GAL4 (Internal Marker) (AID 2282976; active = hit-call score of the fitted dose curve at least 0.9, where 1 is the maximum); details: HepG2 Attagene TRANS GAL4 internal marker reporter
# Procedure, shortened: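 HepG2 cells transiently transfected with multiplexed GAL4-UAS reporter constructs were dosed for 24 h. Reporter mRNA was measured by RT-PCR, 6-FAM primer extension, HpaI digestion and capillary electrophoresis, and gain of signal was fitted relative to DMSO.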
# [11] = molecular target: Bile acid receptor (Homo sapiens) (UniProt Q96RI1); test: ATG_FXR_TRANS: Attagene TRANS-FACTORIAL HepG2 Assay for Farnesoid X Receptor (FXR) (AID 2282979; active = hit-call score of the fitted dose curve at least 0.9, where 1 is the maximum;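 note: hits raise reporter mRNA above DMSO so AC50 marks FXR activation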); details: HepG2 Attagene TRANS FXR-GAL4 reporter transcription
# Procedure, shortened: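 HepG2 cells transiently transfected with reporter constructs in which a chimeric FXR-GAL4 protein drives a GAL4-UAS reporter; 24 h compound exposure. Reporter mRNA measured by RT-PCR, FAM labelling, HpaI digestion and capillary electrophoresis; gain-of-signal versus DMSO.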
# [12] = molecular target: Oxysterols receptor LXR-alpha (Homo sapiens) (UniProt Q13133); test: ATG_LXRa_TRANS: Attagene TRANS-FACTORIAL HepG2 Assay for human Liver X Receptor alpha (LXRa) (AID 2282980; active = hit-call score of the fitted dose curve at least 0.9, where 1 is the maximum); details: HepG2 Attagene TRANS reporter, LXRa transactivation
# Procedure, shortened: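 HepG2 cells were transiently transfected with multiplexed reporter units driven by chimeric LXRa–GAL4 fusion proteins, then dosed for 24 h. Reporter mRNA was quantified by RT-PCR, fluorescent labelling and capillary electrophoresis; gain of signal fitted against DMSO baseline.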
# [13] = molecular target: Nuclear receptor subfamily 1 group I member 3 (Homo sapiens) (UniProt Q14994); test: ATG_CAR_TRANS: Attagene TRANS-FACTORIAL HepG2 Assay for human Constitutive Androstane Receptor (CAR) (AID 2282969; active = hit-call score of the fitted dose curve at least 0.9, where 1 is the maximum;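 note: activators raise reporter mRNA above DMSO so AC50 marks induction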); details: HepG2 Attagene TRANS-FACTORIAL CAR reporter
# Procedure, shortened: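 HepG2 cells transiently transfected with multiplexed GAL4-UAS reporter units expressing chimeric NR-Gal4 proteins; compound exposure 24 h. Reporter mRNA measured by RT-PCR, 6-FAM labelling, HpaI digestion and capillary electrophoresis; gain-of-signal fitted against DMSO baseline.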
# [14] = ATG_M_19_TRANS: Attagene TRANS-FACTORIAL HepG2 Assay for M19 Transcription Factor (Internal Marker) (AID 2282974; active = hit-call score of the fitted dose curve at least 0.9, where 1 is the maximum); details: HepG2 Attagene TRANS-FACTORIAL M19 internal marker reporter
# Procedure, shortened: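 HepG2 transiently transfected with GAL4-UAS multiplex reporter constructs, exposed 24 h; reporter RNA quantified by RT-PCR, 6-FAM labeling, HpaI digestion and capillary electrophoresis; internal background marker fitted upward versus DMSO.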
# [15] = molecular target: Steroid hormone receptor ERR1 (Homo sapiens) (UniProt P11474); test: ATG_ERRa_TRANS: Attagene TRANS-FACTORIAL HepG2 Assay for human Estrogen-Related Receptor alpha (ERRa) (AID 2282971; active = hit-call score of the fitted dose curve at least 0.9, where 1 is the maximum); details: HepG2 Attagene TRANS reporter, ERRa transactivation
# Procedure, shortened: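 HepG2 cells transiently transfected with multiplexed GAL4-UAS reporter units reading chimeric ERRa-Gal4 activity; 24 h compound exposure. Reporter mRNA measured by RT-PCR, 6-FAM labelling, HpaI digest and capillary electrophoresis; gain of signal fitted versus DMSO baseline.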
# [16] = molecular target: Glucocorticoid receptor (Homo sapiens) (UniProt P04150); test: ATG_GR_TRANS: Attagene TRANS-FACTORIAL HepG2 Assay for human Glucocorticoid Receptor (GR) (AID 2282978; active = hit-call score of the fitted dose curve at least 0.9, where 1 is the maximum;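 note: activators score as hits since higher reporter transcript over DMSO is fitted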); details: HepG2 Attagene TRANS GR reporter, mRNA transcription
# Procedure, shortened: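 HepG2 cells transiently transfected with GAL4-UAS reporter units and exogenous GR-Gal4 chimera, dosed 24 h. Reporter mRNA by RT-PCR, FAM labeling, HpaI digest and capillary electrophoresis; gain-of-signal fit versus DMSO.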
# [17] = molecular target: Estrogen-related receptor gamma (Homo sapiens) (UniProt P62508); test: ATG_ERRg_TRANS: Attagene TRANS-FACTORIAL HepG2 Assay for human Estrogen-Related Receptor gamma (ERRg) (AID 2282977; active = hit-call score of the fitted dose curve at least 0.9, where 1 is the maximum;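 note: hits increase reporter signal over DMSO so potencies reflect activators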); details: HepG2 Attagene TRANS reporter, ERRg transactivation
# Procedure, shortened: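 Transient HepG2 transfectants, 24 h compound exposure, GAL4-UAS reporter mRNA by RT-PCR/6-FAM labelling/capillary electrophoresis; positive direction vs DMSO.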
# [18] = molecular target: Estrogen receptor (Homo sapiens) (UniProt P03372); test: ATG_ERa_TRANS: Attagene TRANS-FACTORIAL HepG2 Assay for human Estrogen Receptor alpha (ERa) (AID 2282970; active = hit-call score of the fitted dose curve at least 0.9, where 1 is the maximum); details: HepG2 Attagene TRANS ERa GAL4 reporter, mRNA
# Procedure, shortened: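 HepG2 cells transiently transfected with multiplexed GAL4-UAS reporter units; ERa activity read via exogenous chimeric NR-Gal4 protein. After 24 hour compound exposure, reporter mRNA measured by RT-PCR with 6-FAM labelling and capillary electrophoresis; gain-of-signal fitted relative to DMSO.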
# [19] = molecular target: Androgen receptor (Homo sapiens) (UniProt P10275); test: ATG_AR_TRANS: Attagene TRANS-FACTORIAL HepG2 Assay for human Androgen Receptor (AR) (AID 2282973; active = hit-call score of the fitted dose curve at least 0.9, where 1 is the maximum); details: HepG2 Attagene TRANS-FACTORIAL AR reporter transcription
# Procedure, shortened: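 HepG2 cells transiently transfected with multiplexed GAL4-UAS reporter units and chimeric NR-Gal4 fusion; 24 h compound exposure. Reporter mRNA measured by RT-PCR, 6-FAM labelling, HpaI digestion and capillary electrophoresis; gain-of-signal fitted relative to DMSO baseline.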
# Sequence of Steroid hormone receptor ERR1 (Homo sapiens) (P11474 whole entry, looked up, the tested form may be a part): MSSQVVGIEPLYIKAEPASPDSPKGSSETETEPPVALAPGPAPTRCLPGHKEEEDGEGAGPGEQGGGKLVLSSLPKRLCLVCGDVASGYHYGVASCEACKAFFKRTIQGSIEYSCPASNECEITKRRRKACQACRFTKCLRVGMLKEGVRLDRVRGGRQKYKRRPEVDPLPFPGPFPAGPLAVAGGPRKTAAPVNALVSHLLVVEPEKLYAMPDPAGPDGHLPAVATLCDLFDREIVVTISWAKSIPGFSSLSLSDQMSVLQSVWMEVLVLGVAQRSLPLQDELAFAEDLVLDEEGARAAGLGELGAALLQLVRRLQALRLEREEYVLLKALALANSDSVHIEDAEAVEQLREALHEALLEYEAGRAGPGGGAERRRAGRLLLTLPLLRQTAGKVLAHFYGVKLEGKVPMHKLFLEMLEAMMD
# Sequence of Nuclear receptor subfamily 1 group I member 3 (Homo sapiens) (Q14994 whole entry, looked up, the tested form may be a part): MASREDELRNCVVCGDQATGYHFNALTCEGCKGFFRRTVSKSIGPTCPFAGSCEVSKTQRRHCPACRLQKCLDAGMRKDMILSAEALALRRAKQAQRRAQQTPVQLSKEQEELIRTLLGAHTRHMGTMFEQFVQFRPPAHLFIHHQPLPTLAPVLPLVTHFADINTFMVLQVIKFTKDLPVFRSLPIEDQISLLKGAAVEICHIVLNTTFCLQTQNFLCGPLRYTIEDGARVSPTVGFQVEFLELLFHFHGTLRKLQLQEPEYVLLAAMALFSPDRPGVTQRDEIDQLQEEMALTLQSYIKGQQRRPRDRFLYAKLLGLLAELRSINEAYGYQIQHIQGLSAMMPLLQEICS
# Sequence of Transcription factor Sp1 (Homo sapiens) (P08047 whole entry, looked up): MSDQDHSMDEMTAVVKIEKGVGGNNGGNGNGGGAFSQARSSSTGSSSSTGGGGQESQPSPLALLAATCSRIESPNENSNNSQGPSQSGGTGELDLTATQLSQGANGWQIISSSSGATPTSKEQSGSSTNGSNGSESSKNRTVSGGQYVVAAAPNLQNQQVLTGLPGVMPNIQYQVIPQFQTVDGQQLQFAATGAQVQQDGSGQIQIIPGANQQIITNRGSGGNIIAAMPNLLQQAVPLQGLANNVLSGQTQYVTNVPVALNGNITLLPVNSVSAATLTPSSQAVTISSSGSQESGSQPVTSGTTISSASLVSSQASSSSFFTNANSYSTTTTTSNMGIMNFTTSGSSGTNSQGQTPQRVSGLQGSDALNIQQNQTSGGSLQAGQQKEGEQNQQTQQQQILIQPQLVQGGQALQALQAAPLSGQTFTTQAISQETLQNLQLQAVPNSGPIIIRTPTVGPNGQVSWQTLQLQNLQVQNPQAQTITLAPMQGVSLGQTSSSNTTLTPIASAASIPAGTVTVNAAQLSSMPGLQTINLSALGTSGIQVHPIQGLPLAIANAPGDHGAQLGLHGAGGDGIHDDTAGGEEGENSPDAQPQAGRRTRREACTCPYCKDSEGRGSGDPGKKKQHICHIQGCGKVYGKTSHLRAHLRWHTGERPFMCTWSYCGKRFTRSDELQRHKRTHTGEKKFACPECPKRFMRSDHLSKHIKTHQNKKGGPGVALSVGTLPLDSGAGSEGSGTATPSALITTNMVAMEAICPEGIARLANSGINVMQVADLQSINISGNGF
# Sequence of Estrogen receptor (Homo sapiens) (P03372 whole entry, looked up, the tested form may be a part): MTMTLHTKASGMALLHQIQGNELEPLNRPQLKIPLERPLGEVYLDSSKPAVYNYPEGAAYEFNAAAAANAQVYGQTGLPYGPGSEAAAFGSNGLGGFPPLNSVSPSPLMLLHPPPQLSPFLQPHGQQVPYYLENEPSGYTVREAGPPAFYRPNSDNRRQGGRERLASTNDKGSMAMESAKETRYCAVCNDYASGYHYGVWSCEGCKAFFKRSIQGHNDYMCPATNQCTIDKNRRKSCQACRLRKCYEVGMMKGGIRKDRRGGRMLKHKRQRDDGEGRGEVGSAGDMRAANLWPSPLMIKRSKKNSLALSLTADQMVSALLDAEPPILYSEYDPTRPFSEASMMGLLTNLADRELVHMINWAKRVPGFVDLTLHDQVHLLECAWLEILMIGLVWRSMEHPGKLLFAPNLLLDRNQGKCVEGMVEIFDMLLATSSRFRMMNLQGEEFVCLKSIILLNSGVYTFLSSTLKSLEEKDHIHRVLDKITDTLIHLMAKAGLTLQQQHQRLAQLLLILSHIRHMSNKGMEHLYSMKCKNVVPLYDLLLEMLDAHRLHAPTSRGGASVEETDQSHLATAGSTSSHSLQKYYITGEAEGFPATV
# Sequence of Signal transducer and activator of transcription 3 (Homo sapiens) (P40763 whole entry, looked up): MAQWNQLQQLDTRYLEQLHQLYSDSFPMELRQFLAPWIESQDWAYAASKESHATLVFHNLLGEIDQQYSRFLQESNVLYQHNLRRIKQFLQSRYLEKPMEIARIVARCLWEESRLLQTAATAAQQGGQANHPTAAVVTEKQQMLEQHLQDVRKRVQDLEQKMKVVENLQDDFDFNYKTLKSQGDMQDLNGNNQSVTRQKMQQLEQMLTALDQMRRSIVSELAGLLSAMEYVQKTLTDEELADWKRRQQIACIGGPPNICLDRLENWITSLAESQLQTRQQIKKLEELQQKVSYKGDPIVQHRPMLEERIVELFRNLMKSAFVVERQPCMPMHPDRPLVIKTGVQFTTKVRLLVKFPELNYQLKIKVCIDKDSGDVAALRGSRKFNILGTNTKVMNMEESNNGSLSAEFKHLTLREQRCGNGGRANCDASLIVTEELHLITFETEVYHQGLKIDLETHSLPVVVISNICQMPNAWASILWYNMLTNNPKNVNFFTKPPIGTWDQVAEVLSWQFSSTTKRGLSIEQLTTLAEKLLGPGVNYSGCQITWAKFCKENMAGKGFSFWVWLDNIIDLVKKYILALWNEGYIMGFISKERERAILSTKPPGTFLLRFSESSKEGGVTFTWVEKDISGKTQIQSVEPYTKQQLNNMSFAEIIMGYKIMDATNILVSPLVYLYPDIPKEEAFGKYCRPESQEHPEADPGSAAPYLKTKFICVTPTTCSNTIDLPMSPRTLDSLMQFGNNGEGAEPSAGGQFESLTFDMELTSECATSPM
# Sequence of Bile acid receptor (Homo sapiens) (Q96RI1 whole entry, looked up, the tested form may be a part): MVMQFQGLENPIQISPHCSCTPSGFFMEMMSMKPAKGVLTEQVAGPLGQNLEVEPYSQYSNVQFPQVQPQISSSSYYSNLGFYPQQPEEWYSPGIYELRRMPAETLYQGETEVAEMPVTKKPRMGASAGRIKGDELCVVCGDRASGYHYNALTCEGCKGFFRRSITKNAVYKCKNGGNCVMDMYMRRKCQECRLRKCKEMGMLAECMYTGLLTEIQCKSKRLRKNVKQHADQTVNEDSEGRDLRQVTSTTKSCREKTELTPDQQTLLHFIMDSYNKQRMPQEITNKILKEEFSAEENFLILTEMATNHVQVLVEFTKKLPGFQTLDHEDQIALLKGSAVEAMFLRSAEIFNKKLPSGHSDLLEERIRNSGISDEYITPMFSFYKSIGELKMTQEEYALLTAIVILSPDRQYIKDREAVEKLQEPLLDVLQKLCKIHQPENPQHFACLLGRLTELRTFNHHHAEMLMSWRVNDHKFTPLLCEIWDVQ
# Sequence of Oxysterols receptor LXR-alpha (Homo sapiens) (Q13133 whole entry, looked up, the tested form may be a part): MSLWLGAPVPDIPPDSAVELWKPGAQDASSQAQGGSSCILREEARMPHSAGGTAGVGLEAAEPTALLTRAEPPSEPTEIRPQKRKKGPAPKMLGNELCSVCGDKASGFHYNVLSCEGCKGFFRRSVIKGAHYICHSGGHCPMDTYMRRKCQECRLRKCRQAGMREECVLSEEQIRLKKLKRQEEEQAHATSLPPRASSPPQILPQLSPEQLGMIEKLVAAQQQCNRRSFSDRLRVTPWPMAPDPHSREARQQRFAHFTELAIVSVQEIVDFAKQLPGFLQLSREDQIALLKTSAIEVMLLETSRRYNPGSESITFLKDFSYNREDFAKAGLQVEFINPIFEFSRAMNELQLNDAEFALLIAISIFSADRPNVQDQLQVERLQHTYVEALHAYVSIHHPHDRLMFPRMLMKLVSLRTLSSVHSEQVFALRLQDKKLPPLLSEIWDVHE
# Sequence of X-box-binding protein 1 (Homo sapiens) (P17861 whole entry, looked up): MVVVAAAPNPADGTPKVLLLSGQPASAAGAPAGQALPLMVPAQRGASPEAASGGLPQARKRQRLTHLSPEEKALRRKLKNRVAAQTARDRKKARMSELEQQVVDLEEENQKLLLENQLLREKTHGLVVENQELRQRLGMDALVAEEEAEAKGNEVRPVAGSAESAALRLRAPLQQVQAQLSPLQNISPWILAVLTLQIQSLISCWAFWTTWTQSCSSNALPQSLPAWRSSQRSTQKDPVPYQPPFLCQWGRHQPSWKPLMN
# Sequence of Glucocorticoid receptor (Homo sapiens) (P04150 whole entry, looked up, the tested form may be a part): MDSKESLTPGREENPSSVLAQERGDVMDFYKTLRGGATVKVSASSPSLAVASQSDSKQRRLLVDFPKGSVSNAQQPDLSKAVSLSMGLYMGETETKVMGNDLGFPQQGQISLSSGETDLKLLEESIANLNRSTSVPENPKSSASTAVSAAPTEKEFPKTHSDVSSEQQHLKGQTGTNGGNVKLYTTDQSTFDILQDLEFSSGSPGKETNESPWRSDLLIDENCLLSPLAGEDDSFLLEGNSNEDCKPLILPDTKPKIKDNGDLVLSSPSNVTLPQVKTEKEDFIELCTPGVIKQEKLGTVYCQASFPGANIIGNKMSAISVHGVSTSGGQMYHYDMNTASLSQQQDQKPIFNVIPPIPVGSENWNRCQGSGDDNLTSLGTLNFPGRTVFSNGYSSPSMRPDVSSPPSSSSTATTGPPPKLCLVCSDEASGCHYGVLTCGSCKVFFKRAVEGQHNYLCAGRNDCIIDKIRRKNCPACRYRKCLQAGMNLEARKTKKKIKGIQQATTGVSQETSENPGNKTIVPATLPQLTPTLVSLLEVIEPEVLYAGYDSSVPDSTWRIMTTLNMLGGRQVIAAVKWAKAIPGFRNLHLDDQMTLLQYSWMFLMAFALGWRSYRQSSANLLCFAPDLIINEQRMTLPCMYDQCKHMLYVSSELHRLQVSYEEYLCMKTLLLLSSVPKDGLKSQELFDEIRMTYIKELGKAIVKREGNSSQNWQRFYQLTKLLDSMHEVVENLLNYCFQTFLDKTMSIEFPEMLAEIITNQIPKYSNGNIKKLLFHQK
compound,measurement,setting,value
CC(C=O)Cc1ccc2c(c1)OCO2 (configuration not stated),outcome,[1],inactive
same,outcome,[2],inactive
same,outcome,[3],inactive
same,outcome,[4],inactive
same,outcome,[5],inactive
same,outcome,[6],inactive
same,outcome,[7],inactive
same,AC50,[8],12.8 µM (active)
same,outcome,[9],inactive
same,outcome,[10],inactive
same,outcome,[11],inactive
same,outcome,[12],inactive
C=CCOC(N)=O,outcome,[1],inactive
same,outcome,[2],inactive
same,outcome,[3],inactive
same,outcome,[4],inactive
same,outcome,[5],inactive
same,outcome,[6],inactive
same,outcome,[7],inactive
same,outcome,[8],inactive
same,outcome,[9],inactive
same,outcome,[10],inactive
same,outcome,[11],inactive
Cc1cc(Cl)ccc1N,outcome,[3],inactive
same,outcome,[4],inactive
same,outcome,[6],inactive
same,outcome,[7],inactive
same,outcome,[13],inactive
same,outcome,[9],inactive
same,outcome,[14],inactive
same,outcome,[10],inactive
same,outcome,[12],inactive
Brc1c(Br)c(Br)c(Oc2c(Br)c(Br)c(Br)c(Br)c2Br)c(Br)c1Br,outcome,[2],inactive
same,outcome,[3],inactive
same,outcome,[4],inactive
same,outcome,[5],inactive
same,outcome,[6],inactive
same,outcome,[7],inactive
same,outcome,[13],inactive
same,outcome,[15],inactive
same,outcome,[9],inactive
same,outcome,[14],inactive
same,outcome,[10],inactive
same,outcome,[16],inactive
same,outcome,[12],inactive
Clc1cccc(Cl)c1Cl,outcome,[1],inactive
same,outcome,[2],inactive
same,outcome,[3],inactive
same,outcome,[5],inactive
same,outcome,[6],inactive
same,outcome,[7],inactive
same,outcome,[8],inactive
same,outcome,[15],inactive
same,outcome,[9],inactive
same,outcome,[17],inactive
CCCCC(CC)C(=O)Cl (configuration not stated),outcome,[1],inactive
same,outcome,[3],inactive
same,outcome,[4],inactive
same,outcome,[6],inactive
same,outcome,[7],inactive
same,outcome,[18],inactive
same,outcome,[9],inactive
same,outcome,[14],inactive
same,outcome,[11],inactive
C1CCC(C2CCCCC2)CC1,outcome,[1],inactive
same,outcome,[2],inactive
same,outcome,[3],inactive
same,outcome,[4],inactive
same,outcome,[5],inactive
same,outcome,[6],inactive
same,outcome,[7],inactive
same,outcome,[13],inactive
same,AC50,[18],27.9 µM (active)
same,outcome,[9],inactive
same,outcome,[11],inactive
same,outcome,[12],inactive
CNC(=O)O/N=C/C(C)(C)S(C)(=O)=O,outcome,[2],inactive
same,outcome,[3],inactive
same,outcome,[4],inactive
same,outcome,[5],inactive
same,outcome,[6],inactive
same,outcome,[7],inactive
same,outcome,[13],inactive
same,outcome,[9],inactive
same,outcome,[14],inactive
O=C(Cc1ccccc1)OCCc1ccccc1,outcome,[1],inactive
same,outcome,[2],inactive
same,outcome,[3],inactive
same,outcome,[4],inactive
same,outcome,[5],inactive
same,outcome,[6],inactive
same,AC50,[7],115 µM (active)
same,outcome,[8],inactive
same,outcome,[18],inactive
same,outcome,[9],inactive
same,outcome,[10],inactive
same,outcome,[16],inactive
O=C1c2ccccc2C(=O)C1C(=O)C(c1ccccc1)c1ccc(Cl)cc1 (configuration not stated),AC50,[1],7.69 µM (active)
same,AC50,[2],9.14 µM (active)
same,AC50,[3],167 µM (active)
same,outcome,[4],inactive
same,AC50,[5],12.2 µM (active)
same,AC50,[6],161 µM (active)
same,AC50,[7],8.18 µM (active)
same,AC50,[8],2.93 µM (active)
same,outcome,[18],inactive
same,outcome,[15],inactive
same,AC50,[9],5.66 µM (active)
same,outcome,[19],inactive
same,AC50,[14],163 µM (active)
same,outcome,[17],inactive
same,outcome,[16],inactive
